Source: PubChem BioAssay
For part of these data: Entries with a potency or affinity are not part of this list. Activity calls are given as the source filed them.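 The calls were made as follows, unless noted: active = dose curve with midpoint inside tested range, moderate steepness, plateau gap beyond fit error, low compound glow and bead-link interference; inactive = the rest.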

What was measured:
[1] = molecular target: Cell division control protein 42 homolog (Homo sapiens) (UniProt P60953); test: activated mutant Cdc42 GTP-binding inhibitors, dose response, biochemical, multiplex bead flow cytometry, Bodipy-FL-GTP (AID 1333;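 active = fitted half-maximal concentration within the tested dose range, moderate curve steepness, a statistically real signal drop, and little compound fluorescence or tag-binding interference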)
Sequence of Cell division control protein 42 homolog (Homo sapiens) (P60953 whole entry, looked up): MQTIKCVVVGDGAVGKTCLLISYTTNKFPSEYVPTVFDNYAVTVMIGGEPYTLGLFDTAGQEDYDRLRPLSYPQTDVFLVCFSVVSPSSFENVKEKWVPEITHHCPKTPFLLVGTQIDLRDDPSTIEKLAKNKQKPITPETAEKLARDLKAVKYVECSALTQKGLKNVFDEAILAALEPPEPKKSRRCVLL

[2] = molecular target: Cell division control protein 42 homolog (Homo sapiens) (UniProt P60953); test: wildtype Cdc42 GTP-binding inhibitors, dose response, biochemical, multiplex bead flow cytometry, Bodipy-FL-GTP (AID 1334;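 active = fitted half-maximal concentration within the tested range, moderate curve steepness, significant signal drop, and little compound fluorescence or bead-linkage interference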); details: bead-based flow cytometry, Bodipy-FL-GTP binding to GST-Cdc42; at 100 µM (top of the series) unless noted
[3] = molecular target: GTPase HRas (Homo sapiens) (UniProt P01112); test: inhibitors of GTP binding to wildtype Ras, dose response, biochemical, multiplex bead flow cytometry (AID 1335;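 active = fitted half-maximal concentration within 10 nM to 100 µM, steepness 0.5 to 2, significant signal drop, low assay interference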); details: bead-based flow cytometry, Bodipy-GTP binding to GST-Ras; at 100 µM (top of the series) unless noted
Sequence of GTPase HRas (Homo sapiens) (P01112 whole entry, looked up): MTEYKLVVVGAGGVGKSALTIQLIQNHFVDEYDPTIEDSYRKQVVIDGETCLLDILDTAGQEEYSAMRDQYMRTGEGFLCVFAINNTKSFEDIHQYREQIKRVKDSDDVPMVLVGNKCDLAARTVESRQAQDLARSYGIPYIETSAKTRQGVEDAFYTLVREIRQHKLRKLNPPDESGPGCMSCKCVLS

[4] = tested on: Ras-related protein Rab-7a (dog), GTP binding; test: Rab7 GTP binding inhibitors, potency, dose response, biochemical, wildtype, multiplex bead flow cytometry (AID 1336; call rule not given here)
[5] = molecular target: Ras-related C3 botulinum toxin substrate 1 (Homo sapiens) (UniProt P63000); test: wildtype Rac1 GTP binding inhibitors, dose response, biochemical, multiplex bead flow cytometry (AID 1340); details: GST-Rac1 beads, Bodipy-FL-GTP binding; at 100 µM (top of the series) unless noted
[6] = molecular target: GTPase HRas (Homo sapiens) (UniProt P01112); test: activated Ras mutant GTP binding inhibitors, dose response, biochemical, multiplex bead flow cytometry (AID 1341;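 active = dose-response curve with midpoint inside the tested range, moderate steepness, significant amplitude and little compound fluorescence or bead-attachment interference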;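 also: GST-tagged constitutively activated Ras mutant immobilized on beads and multiplexed with other GTPases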)

Compound	outcome [1]	fluorescence, percent of control (lower = inhibition) [2]	GTP binding, percent of control [3]	outcome [4]	GTP binding signal, raw median fluorescence (lower = inhibition) (MCF (arbitrary fluorescence units)) [5]	outcome [6]
COc1ccc(/C=C2\SC(=S)NC2=O)cc1OS(=O)(=O)c1ccc(NC(C)=O)cc1	inactive	30.9%	80.1%	inactive	261	inactive
CCc1nnc(NS(=O)(=O)c2ccc(Nc3ccc4nonc4c3[N+](=O)[O-])cc2)s1	inactive	26.3%	65.4%	inactive	147	inactive
C=CCn1c(SCC(=O)Nc2ccc3c(c2)OCO3)nnc1-c1cc(Br)ccc1O	inactive	66.9%	84.9%	inactive	108	inactive
Cc1sc2ncnc(N/N=C/c3ccc(O)cc3)c2c1C	inactive	27.2%	64.8%	inactive	312	inactive
COc1ccccc1OCCn1cc(C(=O)O)c2ccccc21	inactive	102%	139%	inactive	87.3	inactive
CC1CCCN(c2ccc3nc4ccccc4c(=O)n3n2)C1 (stereo not given)	inactive	33.3%	74.6%	inactive	179	inactive
Cc1cc(NS(=O)(=O)c2ccc(NC(=O)c3cc4c(=O)n5ccccc5nc4s3)cc2)nc(C)n1	inactive	31.9%	77.5%	inactive	166	inactive
O=C(O)c1ccccc1NCc1c(Cl)cccc1Cl	inactive	59.4%	87.4%	inactive	30.2	inactive
CC(C)CCNC(=O)Cc1ccc(Nc2nc(=S)[nH]c3ccccc23)cc1	inactive	32.2%	71.5%	inactive	169	inactive
COc1ccc(CCn2c(C(C)C)nc3c(c(=O)c4ccccc4n3C)c2=O)cc1	inactive	34.5%	82.6%	inactive	241	inactive
CCCn1cc(CN2CCCC(CNC(=O)c3ccc(F)cc3)C2)c(C)n1 (stereo not given)	inactive	37.6%	85.7%	inactive	247	inactive
Cc1ccccc1COc1cccc(C)c1C(=O)O	inactive	58%	200%	inactive	56.1	inactive
Oc1ccc(/C=N/NC(=S)N/N=C/c2ccc(O)cc2)cc1	inactive	45%	88.4%	inactive	177	inactive
CCC(=O)N=C1SC2CS(=O)(=O)CC2N1c1cccc(OC)c1 (stereo not given)	inactive	89%	162%	inactive	180	inactive
CC(C)c1ccc(C(=O)NC2=NCCS2)cc1	inactive	50.5%	62.6%	inactive	204	inactive
COc1ccc(-c2nn(-c3ccccc3)cc2C(=O)NCCCn2ccnc2)cc1	inactive	49.1%	61.1%	inactive	202	inactive
Cc1cc(NC(=O)/C(C#N)=C/c2ccc(-c3ccc(SC(F)F)cc3)o2)n(-c2ccccc2)n1	inactive	75.1%	96.7%	inactive	211	inactive
O=c1c2ccccc2nc2c3ccccc3cnn12	inactive	46.9%	88.4%	inactive	175	inactive
Cc1ccc(C)c(OCCSc2nc3ccccc3n2CC(=O)O)c1	inactive	59.6%	88.1%	inactive	29.2	inactive
O=C(O)COc1ccccc1/C=N/NC(=O)c1cccc(S(=O)(=O)Nc2cccc(Cl)c2)c1	inactive	36.3%	79.8%	inactive	124	inactive

Compound	outcome [1]	fluorescence, percent of control (lower = inhibition) [2]	GTP binding, percent of control [3]	outcome [4]	GTP binding signal, raw median fluorescence (lower = inhibition) (MCF (arbitrary fluorescence units)) [5]	outcome [6]
COc1cccc(C(=O)O)c1OCc1c(C)cccc1C	inactive	58.8%	204%	inactive	54.1	inactive
CCCc1nc2oc3c(=O)[nH]cnc3c2c2c1CCCC2	inactive	35.5%	79.1%	inactive	193	inactive
CCN(CC)c1ccc(/C=N/OCC(=O)Nc2cccc(C)c2)cc1	inactive	65.3%	74.6%	inactive	0	inactive
Cc1nc2ncccn2c1-c1csc(Nc2ccccc2)n1	inactive	26.5%	40.8%	inactive	105	inactive
Cc1c(C(=O)N/N=C/c2ccc(-c3ccccc3[N+](=O)[O-])o2)sc(N)c1C#N	inactive	37.4%	49.1%	inactive	157	inactive
Cc1ccc(CN2CC34C=CC(C)(O3)C(C(=O)O)C4C2=O)cc1 (stereo not given)	inactive	60.3%	87.8%	inactive	33.4	inactive
COCCNC(=O)c1cnn2c(C(F)F)cc(-c3ccccc3)nc12	inactive	40%	85.2%	inactive	204	inactive
CCn1cc(C(=O)O)c(=O)c2cc(F)c(N/N=C/c3ccccc3[N+](=O)[O-])cc21	inactive	32.3%	44%	inactive	110	inactive
Cc1cccc(C)c1CCOc1ncccc1C(=O)O	inactive	80.3%	251%	inactive	70.2	inactive
O=C(CNC(=O)c1ccco1)OCN1C(=O)c2ccccc2C1=O	inactive	52%	66.1%	inactive	220	inactive
COc1ccc(NC(=O)c2cc3nc(-c4ccccc4)cc(C)n3n2)cc1OC	inactive	33.2%	76.8%	inactive	218	inactive
Cn1c(=O)c2c(nc(N3CCc4ccccc4C3)n2C)n(C)c1=O	inactive	36.7%	76.9%	inactive	193	inactive
N#Cc1c(C(F)(F)F)cc(-c2ccc(Cl)cc2)[nH]c1=O	inactive	27.5%	66%	inactive	178	inactive
O=C(NCCc1c[nH]c2ccccc12)c1cccc(S(=O)(=O)Nc2ccccc2Cl)c1	inactive	32.1%	71.4%	inactive	175	inactive
Nc1c(S(=O)(=O)c2cccs2)c2nc3ccccc3nc2n1/N=C/c1cccc(O)c1	inactive	30.6%	77.3%	inactive	101	inactive
CCN(CC)S(=O)(=O)c1ccc2c(c1)c(=O)c(C(=O)N1CCc3ccccc3C1)cn2C	inactive	96.7%	172%	inactive	225	inactive
CCOCCCNc1nc(=S)[nH]c2cc(OC)c(OC)cc12	inactive	60.4%	99.7%	inactive	111	inactive
CCOC(=O)CCCCC(=O)c1[nH]c(=O)[nH]c1CSc1nnc2c3cc(Br)ccc3n(C)c2n1	inactive	34.4%	80.3%	inactive	167	inactive
Cc1ccc(-c2nnc(-c3ccccc3S(=O)(=O)Cc3ccc(Cl)cc3)o2)cc1	inactive	90.3%	165%	inactive	184	inactive
O=c1c2ccccc2nc2c3ccccc3c(Cl)nn12	inactive	36.6%	83.1%	inactive	213	inactive

Compound	outcome [1]	fluorescence, percent of control (lower = inhibition) [2]	GTP binding, percent of control [3]	outcome [4]	GTP binding signal, raw median fluorescence (lower = inhibition) (MCF (arbitrary fluorescence units)) [5]	outcome [6]
COc1ccc2cc(C)c3nnc(SCc4cccnc4)n3c2c1	inactive	32.1%	76.7%	inactive	221	inactive
COc1ccc(-c2cc(-c3ccc(O)cc3)nc(N)c2C#N)cc1OC	inactive	32.2%	77.1%	inactive	184	inactive
CCOc1ccc(C2C(C(=O)O)CCC(=O)N2C2CCCCC2)cc1 (stereo not given)	inactive	23%	59.8%	inactive	178	inactive
Cc1[nH]c2ccccc2c1/C=C/C(=O)c1ccccc1	inactive	68.9%	81.7%	inactive	216	inactive
O=C(NC1CCCCC1)c1noc2c1CCCCC2	inactive	34.3%	80.9%	inactive	252	inactive
CCOc1cc(C2c3c(-c4ccccc4)n[nH]c3C(=O)N2c2ccc(C(=O)O)cc2)ccc1O (stereo not given)	inactive	29%	79.3%	inactive	95.9	inactive
O=C(Nc1nc(-c2cccs2)cs1)c1cc2ccccc2oc1=O	inactive	51.8%	130%	inactive	141	inactive
COc1ccccc1OCCn1cc(C(=O)O)c2cccc(Cl)c21	inactive	53.4%	199%	inactive	56.2	inactive
COc1cc(/C=N/NC(=O)CN(Cc2ccco2)S(=O)(=O)c2ccccc2)ccc1O	inactive	32.8%	46.1%	inactive	104	inactive
CCOc1cc(/C=C2/SC(=S)NC2=O)ccc1OC(=O)c1ccco1	inactive	33.4%	83.7%	inactive	208	inactive
Cc1cc2ccccn2c1C(=O)c1ccc(NN)c([N+](=O)[O-])c1	inactive	35.2%	83.1%	inactive	240	inactive
O=C(O)c1nnn(Cc2ccccc2)c1C(=O)O	inactive	60.5%	82.2%	inactive	33	inactive
COc1ccc(C)cc1NC(=O)COC(C)=O	inactive	94.8%	180%	inactive	179	inactive
O=S(=O)(CC(CN1CCOCC1)N1CCOCC1)c1ccccc1 (stereo not given)	inactive	43.3%	92.1%	inactive	310	inactive
CC(C)(C)NC(=O)CSc1nccn1Cc1ccccc1	inactive	33.3%	78.6%	inactive	144	inactive
Cc1ccc(O)c(C(=O)c2cnn(C(=O)Cc3csc(C)n3)c2)c1	inactive	37%	86.3%	inactive	242	inactive
COc1ccccc1NS(=O)(=O)c1cc([N+](=O)[O-])ccc1N/N=C/c1sc(N2CCOCC2)nc1-c1ccccc1	inactive	73.1%	81%	inactive	230	inactive
O=C(O)c1ccc(CNCc2ccc(F)cc2)cc1	inactive	43.1%	87.8%	inactive	260	inactive
Cc1nonc1OCCNc1ccc([N+](=O)[O-])cc1[N+](=O)[O-]	inactive	50.3%	63.5%	inactive	209	inactive
O=C(O)c1ccc(Nc2nc(-c3cc4ccccc4oc3=O)cs2)cc1O	inactive	29.2%	74.6%	inactive	177	inactive
